Assay results from PubChem BioAssay (NCI).
Values joined by “and” are separate entries in the source; they are usually repeats but may differ in a detail not shown here. Equal values may be shown once. This is part of a sample that, as a whole, favours compounds with a hit. Of some 83,000 tested, about 20% had one in any assay.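 A percent growth of 40 corresponds to 60% growth inhibition; 0 means no net growth; -100 means all cells died. Active threshold: below 10.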 Active and inactive are the calls of the source.

Key:
Assay in all cases: NCI-60 one-dose screen, 48 h (100 = growth as untreated, 0 = no growth, -100 = all killed)
HCT-15 colon = settings: 10 µM
HT29 colon = settings: 10 µM
SNB-75 CNS = settings: 10 µM
SNB-19 CNS = settings: 10 µM
U251 CNS = settings: 10 µM
SK-MEL-5 melanoma = settings: 10 µM
UACC-62 melanoma = settings: 10 µM unless noted
LOX IMVI melanoma = settings: 10 µM
SK-MEL-28 melanoma = settings: 10 µM
SK-MEL-2 melanoma = settings: 10 µM
EKVX NSCLC = settings: 10 µM
SN12C renal = settings: 10 µM
UO-31 renal = settings: 10 µM
TK-10 renal = settings: 10 µM unless noted
ACHN renal = settings: 10 µM
CAKI-1 renal = settings: 10 µM
A498 renal = settings: 10 µM
HL-60(TB) leukemia = settings: 10 µM
CCRF-CEM leukemia = settings: 10 µM
PC-3 prostate = settings: 10 µM

SMILES	growth (HCT-15 colon)	growth (HT29 colon)	growth (SNB-75 CNS)	growth (SNB-19 CNS)	growth (U251 CNS)	growth (SK-MEL-5 melanoma)	growth (UACC-62 melanoma)	growth (LOX IMVI melanoma)	growth (SK-MEL-28 melanoma)	growth (SK-MEL-2 melanoma)	growth (EKVX NSCLC)	growth (SN12C renal)	growth (UO-31 renal)	growth (TK-10 renal)	growth (ACHN renal)	growth (CAKI-1 renal)	growth (A498 renal)	growth (HL-60(TB) leukemia)	growth (CCRF-CEM leukemia)	growth (PC-3 prostate)
Cn1c(O)c(N=O)c(=O)n(C)c1=O	104% (inactive) and 111% (inactive)	117% (inactive) and 114% (inactive)	99.3% (inactive) and 95.2% (inactive)	107% (inactive) and 98.5% (inactive)	94.6% (inactive) and 109% (inactive)	100% (inactive) and 98.1% (inactive)	99.7% (inactive) and 93.3% (inactive)	91.4% (inactive) and 94.4% (inactive)	113% (inactive) and 107% (inactive)	108% (inactive) and 109% (inactive)	110% (inactive) and 107% (inactive)	108% (inactive) and 94.7% (inactive)	89.1% (inactive) and 85.7% (inactive)	102% (inactive) and 105% (inactive)	110% (inactive) and 105% (inactive)	107% (inactive) and 113% (inactive)	84.5% (inactive) and 97% (inactive)	96.6% (inactive) and 101% (inactive)	111% (inactive) and 113% (inactive)	
Cc1cc(C)c(C[N+](C)(C)C)c(C)c1C	7.64% (active)	3.52% (active)	8.87% (active)	16.1% (inactive)	1.76% (active)	5.57% (active)		-28.2% (active)	-9.07% (active)	-19.5% (active)		0.359% (active)	4.54% (active)		6.7% (active)	5.45% (active)	8.63% (active)		-2.18% (active)	
Cc1ccc(NC(=O)CBr)cc1	96.6% (inactive)	115% (inactive)	97.1% (inactive)	96.8% (inactive)		96.4% (inactive)	86.8% (inactive)	49.8% (inactive)	102% (inactive)	110% (inactive)		95.7% (inactive)	86.1% (inactive)	110% (inactive)	108% (inactive)	104% (inactive)			23.8% (inactive)	96.4% (inactive)
COc1cc2c3cc1Oc1c(OC)c(OC)cc4c1C(Cc1ccc(cc1)Oc1cc(ccc1O)CC3N(C)CC2)N(C)CC4 (stereo not given)							-16.8% [100 µM] (active) and -81.7% [100 µM] (active)							48% [100 µM] (inactive) and -100% [100 µM] (active)						
O=C1C=Cc2ccccc2C1=O	46.9% (inactive)	112% (inactive)		72.7% (inactive)	74.2% (inactive)	31.3% (inactive)	100% (inactive)	90% (inactive)	53.2% (inactive)	55.3% (inactive)	82.6% (inactive)	92.1% (inactive)	50.3% (inactive)	87.9% (inactive)	46.5% (inactive)	86.2% (inactive)		87.3% (inactive)	74.1% (inactive)	72.9% (inactive)
CC(C)C1(NC(=O)C2CC3c4cccc5[nH]cc(c45)CC3N(C)C2)OC2(O)C3CCCN3C(=O)C(Cc3ccccc3)N2C1=O (stereo not given)	89.3% (inactive)	101% (inactive)	-1.61% (active)	102% (inactive)	98.8% (inactive)	89.8% (inactive)	86.4% (inactive)	91% (inactive)		107% (inactive)	98.8% (inactive)	99.4% (inactive)	91.3% (inactive)	123% (inactive)	83% (inactive)	110% (inactive)			135% (inactive)	
O=C(CBr)Nc1ccc(Cl)cc1	17.6% (inactive)	4.44% (active)	102% (inactive)	88.8% (inactive)	86.8% (inactive)	78.3% (inactive)	71.6% (inactive)	-57.4% (active)	102% (inactive)	103% (inactive)		85.5% (inactive)	90.1% (inactive)	111% (inactive)	64% (inactive)	22% (inactive)	104% (inactive)		-28.3% (active)	
COC12C(COC(N)=O)C3=C(C(=O)C(C)=C(N)C3=O)N1CC1C2N1C (stereo not given)	33.2% (inactive)	8.04% (active)	32.9% (inactive)	39.1% (inactive)	43% (inactive)	11.6% (inactive)	46.3% (inactive)	28.3% (inactive)		91.4% (inactive)	91.7% (inactive)	46.8% (inactive)	32.7% (inactive)	69.4% (inactive)	10.8% (inactive)	16.6% (inactive)			24.8% (inactive)	
CC[C@@H](C)[C@@H]1NC(=O)C(NC(=O)C(CC(C)C)N(C)C(=O)C2CCCN2C(=O)C(C)O)C(C)OC(=O)C(Cc2ccc(OC)cc2)N(C)C(=O)C2CCCN2C(=O)C(CC(C)C)NC(=O)C(C)C(=O)C(C(C)C)OC(=O)C[C@H]1O (stereo not given in full)	-32.7% (active)	-53.2% (active)	-95.7% (active)	-44% (active)	-43.8% (active)	-98.1% (active)	-68.9% (active)	-70.2% (active)		-52.4% (active)	-10.5% (active)	-14.5% (active)	-33.2% (active)	-15.3% (active)	-70.5% (active)	-6.01% (active)		-25.2% (active)	-20.7% (active)	
COc1cc(/C=C/[N+](=O)[O-])cc(Br)c1OC	7.99% (active)		19.5% (inactive)	49% (inactive)	-21.2% (active)	24.5% (inactive)	-5.62% (active)	-100% (active)	-19.8% (active)		103% (inactive)	28.7% (inactive)	-1.36% (active)	-38.1% (active)	60.7% (inactive)	61.3% (inactive)		0.838% (active)	6.59% (active)	
CC(=O)c1ccccc1O																		85.9% (inactive) and 82.5% (inactive) and 101% (inactive)		
CC(Cc1ccc2c(c1)OCO2)NN (stereo not given)	102% (inactive)	98.7% (inactive)	90.6% (inactive)	105% (inactive)	88.9% (inactive)	93.6% (inactive)	95.6% (inactive)	92.2% (inactive)	105% (inactive)	101% (inactive)	84.2% (inactive)	102% (inactive)	96.7% (inactive)	93% (inactive)	98.7% (inactive)		77.2% (inactive)	81.8% (inactive)	84.1% (inactive)	
COC(=O)C1C(O)C(C)C(O)C(C)/C=C\C=C(C)C(=O)Nc2c(C)c(OC(C)=O)c3c(c2O)C(=O)C(C)=C2OCOC(=C23)C(C)=CC(C)(O)C(O)C(C)C1O (stereo not given)	43.8% (inactive)	90.3% (inactive)	32.4% (inactive)	99.1% (inactive)	45.9% (inactive)	99% (inactive)	97.4% (inactive)	78.7% (inactive)		96.2% (inactive)	110% (inactive)	94.9% (inactive)	103% (inactive)	107% (inactive)	85.7% (inactive)	95.5% (inactive)		72.3% (inactive)	96.1% (inactive)	
C[C@H]1CC[C@@]2(NC1)O[C@H]1C[C@H]3[C@@H]4CC[C@H]5C[C@@H](O)CC[C@]5(C)[C@H]4CC[C@]3(C)[C@H]1[C@@H]2C							8.84% [100 µM] (active) and 2.39% [100 µM] (active)							25.1% [100 µM] (inactive) and -60.4% [100 µM] (active)						
COc1ccc2c(ccc3oc([N+](=O)[O-])cc32)c1	5.1% (active)	-8.59% (active)	-68.5% (active)	5.8% (active)	-8.64% (active)	-80.4% (active)	-60.2% (active)	-35.9% (active)	-39.6% (active)			6.57% (active)	-13.4% (active)	-15% (active)	2.78% (active)	5.89% (active)			4.13% (active)	
COc1cc([N+](=O)[O-])c2ncccc2c1[N+](=O)[O-]	68.9% (inactive)		61.3% (inactive)	96% (inactive)	41.9% (inactive)	95.6% (inactive)	74% (inactive)	12.2% (inactive)	90.9% (inactive)		102% (inactive)	71.4% (inactive)	41% (inactive)	27.1% (inactive)	56.1% (inactive)	24.8% (inactive)			22.9% (inactive)	66.4% (inactive)
O=[N+]([O-])/C=C\c1ccc2c(c1)OCO2	78.4% (inactive)	58.2% (inactive)		102% (inactive)	71.1% (inactive)	94.3% (inactive)	82.5% (inactive)	18.9% (inactive)		115% (inactive)	96.9% (inactive)	94.2% (inactive)	64.5% (inactive)	87.1% (inactive)	90.4% (inactive)	86.6% (inactive)	96.5% (inactive)	106% (inactive)	92.5% (inactive)	
CCOC(=O)c1[nH]cnc1/N=N/N(C)N							75.8% [100 µM] (inactive) and -1.61% [100 µM] (active)							99.8% [100 µM] (inactive) and -100% [100 µM] (active)						
